SW480 rerep: A quantitative high throughput screen for small molecules that induce DNA re-replication in SW480 colon adenocarcinoma cells | AID 624297, 2012 | Potency, µM (doses to about 46.1 µM), inactives show at the highest dose re-replication activation, hits mostly activators | SW480 DNA re-replication, Hoechst DNA content imaging, 48 h | 340,000 compounds, 1.8% hits; further: % of control where 0% means no effect; nearly all actives have a fitted effect of over 55% in size
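Hoechst fluorescence of nuclei (405 nm excitation, 500-530 nm emission) measured by plate-scanning imager after 48 hr compound exposure at 37 C; re-replication scored as increased number of nuclei with elevated intensity.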
KB-3-1 tox: qHTS assay for MDR1-selective chemotherapeutics: Primary screen using the parental adenocarcinoma cell KB-3-1; KB-3-1 viability, CellTiter-Glo ATP luminescence, 72 h; Potency, µM (top dose mostly 46.1 µM), most hits filed as cytotoxic; 400,000 compounds, 1.4% hits; AID 1347075, 2019; further: on the % scale 0 is the no-effect control and ±100 the full control effect; nearly all actives have a fitted effect of over 60% in size
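Parental KB-3-1 adenocarcinoma cells in phenol-red-free DMEM with 10% FBS were pin-treated with compounds at several concentrations, incubated 72 h at 37 °C, and viability read by CellTiter-Glo luminescence; concentration-effect curves were fitted after normalization.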
KB-V1 MDR tox: qHTS assay for MDR1-selective chemotherapeutics: Primary screen using the drug-selected MDR subline cells KB-V1; KB-V1 MDR cells viability, CellTiter-Glo, 72 h; 400,000 compounds, 3.4% hits; Potency, µM (top dose mostly 46.1 µM), usual class: cytotoxic; further: on the % scale 0 is the no-effect control and ±100 the full control effect; nearly all actives have a fitted effect of over 60% in size
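Luminescent ATP read-out (CellTiter-Glo, 10 min) measures survival of drug-selected KB-V1 MDR cells after 72 h, 37 degrees C compound exposure. Medium: phenol-red-free DMEM, 10% FBS. Values from fitted concentration-response curves.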
HT1080 IDH1KD tx: qHTS for induction of synthetic lethality in tumor cells producing 2HG: qHTS for the HT-1080-IDH1KD cell line; HT-1080 IDH1 knockdown viability, ATP luminescence, 48 h; 360,000 compounds, 2% hits; Potency, µM (top dose mostly 46.1 µM), without a hit: top-dose activity, negative = toxicity, actives largely listed as cytotoxic;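 further: 0% = DMSO wells and -100% = cell-free medium wells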
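% activity derives from luminescence (CellTiter-Glo), normalised to DMSO and no-cell wells. HT-1080-IDH1KD cells, 750/well, had 48 h compound exposure at 37 °C.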
MCF10A rerep: A quantitative high throughput screen for small molecules that induce DNA re-replication in MCF 10a normal breast cells; MCF 10A DNA re-replication, Hoechst nuclear intensity, 48 h; Potency, µM (doses to about 46.1 µM), inactives show at the highest dose activity, positive = re-replication, most hits filed as activators; 350,000 compounds, 2.9% hits; AID 624296, 2012; further: % of control where 0% means no effect; nearly all actives have a fitted effect of over 50% in size
HT1080-NT tox: qHTS for induction of synthetic lethality in tumor cells producing 2HG: qHTS for the HT-1080-NT fibrosarcoma cell line. 360,000 compounds, 1.6% hits. Potency, µM (titrated, usually from 46.1 µM), without a hit: at the top dose activity, negative = less viability, actives largely listed as cytotoxic. HT-1080-NT fibrosarcoma viability, CellTiter-Glo ATP luminescence, 48 h. AID 686970, 2013;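 further: NT is the 2HG producing partner of a matched IDH1 knockdown line; 0% = DMSO-treated cells and -100% = media-only wells without cells; nearly all actives have a fitted effect of over 55% in size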
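A 48-hour cytotoxicity screen used HT-1080-NT cells plated 2 hours before compound delivery. ATP-based CellTiter-Glo luminescence measured viability, normalized to DMSO and no-cell controls.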
Numbers without * were called inactive; [ ] = remark or other dose. Compounds with a hit are over-represented: about 7.9% of the library has one in this group of screens. The call rests on the fitted dose curve; in most records, active means well fitted curve in the direction sought with a large enough effect; inconclusive means small, poorly fitted or top-dose-only effect, or another doubt; inactive means no such curve, though single readings can be large; an effect the other way counts as inactive or inconclusive. Potency means the concentration at half of the fitted maximal effect.

What do the screens show for `Cc1ccc(C)c(N(CC(=O)Nc2cc(Cl)ccc2Oc2ccccc2)S(C)(=O)=O)c1`?
SW480 rerep: 2.2%; KB-3-1 tox: inconclusive; KB-V1 MDR tox: 20.6µM*; HT1080 IDH1KD tx: -7.3%; MCF10A rerep: 6.7%; HT1080-NT tox: -14.4%

What do the screens show for `Cc1ccccc1NC(=O)CCCSc1nc2ccccc2s1`?
SW480 rerep: 0.3%; KB-3-1 tox: inactive; KB-V1 MDR tox: 14.6µM*; HT1080 IDH1KD tx: 1.0%; MCF10A rerep: 12.7%; HT1080-NT tox: -3.6%

Results for CCOC(=O)c1c(C)oc2c1c(C(c1cccnc1)N1CCCCC1)c(O)c1ccccc12 (stereo not given) ?
SW480 rerep: -4.5%; KB-3-1 tox: inactive; KB-V1 MDR tox: inactive; HT1080 IDH1KD tx: -3.6%; MCF10A rerep: inconclusive; HT1080-NT tox: 5.5%

Results for Cc1cccn2c(=O)c3cc(C(=O)NCCN4CCOCC4)c(=N)n(CCN4CCOCC4)c3nc12 ?
SW480 rerep: 25.9µM*; KB-3-1 tox: inactive; KB-V1 MDR tox: inconclusive; HT1080 IDH1KD tx: 0.3%; MCF10A rerep: 11.6µM*; HT1080-NT tox: 11.6%

How did Cc1cc(/C=N/NC(=O)c2cccc(F)c2)c(C)n1-c1ccccc1 do in these assays?
SW480 rerep: 4.5%; KB-3-1 tox: inactive; KB-V1 MDR tox: inactive; HT1080 IDH1KD tx: -27.8%; MCF10A rerep: 18.4µM*; HT1080-NT tox: -29.2%

Results for O=C(ONC1=NCCCCC1)c1ccc(Cl)cc1 ?
SW480 rerep: -2.9%; KB-3-1 tox: inactive; KB-V1 MDR tox: inactive; HT1080 IDH1KD tx: 23.1µM*; MCF10A rerep: -8.9%; HT1080-NT tox: 16.4µM*

Results for CC(C)c1ccc(N2C(=O)N(Cc3cccc([N+](=O)[O-])c3)c3ccccc3S2(=O)=O)cc1 ?
KB-3-1 tox: inactive; KB-V1 MDR tox: inactive

What do the screens show for `O=C(CN1C(=O)c2ccccc2C1=O)Nc1cccc2cccnc12`?
SW480 rerep: -7.6%; KB-3-1 tox: inactive; KB-V1 MDR tox: inactive; HT1080 IDH1KD tx: 3.6%; MCF10A rerep: 4.1%; HT1080-NT tox: -0.6%

How did CC(C)CN1CC(C)C(=O)NC1=S (stereo not given) do in these assays?
SW480 rerep: 1.1%; KB-3-1 tox: inactive; KB-V1 MDR tox: inactive; HT1080 IDH1KD tx: 10.9%; MCF10A rerep: -4.2%; HT1080-NT tox: 4.7%

What do the screens show for `CC(=O)Nc1cc(C(=O)Nc2ccc3c(c2)N(C)C(=O)c2ccccc2S3)ccc1C`?
KB-3-1 tox: 4.11µM*; KB-V1 MDR tox: inconclusive

How did CC1CCN(CCOCCOc2ccc(Br)cc2Cl)CC1 do in these assays?
SW480 rerep: inconclusive; KB-3-1 tox: inconclusive; KB-V1 MDR tox: 23.1µM*; HT1080 IDH1KD tx: -29.2%; MCF10A rerep: inconclusive; HT1080-NT tox: -24.1%

How did COC(=O)c1cc(OC)c(OC)cc1NC(=O)c1ccco1 do in these assays?
SW480 rerep: 10.3%; KB-3-1 tox: inactive; KB-V1 MDR tox: inconclusive; HT1080 IDH1KD tx: -10.9%; MCF10A rerep: 2.8%; HT1080-NT tox: -11.7%

How did O=C(COc1ccc(Cl)cc1Cl)N1CCCCCC1 do in these assays?
SW480 rerep: 2.7%; KB-3-1 tox: inactive; KB-V1 MDR tox: 20.6µM*; HT1080 IDH1KD tx: -4.7%; MCF10A rerep: 8.5%; HT1080-NT tox: 0.5%

What do the screens show for `CCOC(=O)C1CCCN(C(=O)C2COc3ccccc3O2)C1` (stereo not given)?
SW480 rerep: inconclusive; KB-3-1 tox: inactive; KB-V1 MDR tox: inactive; HT1080 IDH1KD tx: 3.4%; MCF10A rerep: 11.6%; HT1080-NT tox: 4.4%

How did COc1ccc(C2=NN(C(=O)c3ccncc3)C(c3ccccc3O)C2)cc1 (stereo not given) do in these assays?
SW480 rerep: -3.6%; KB-3-1 tox: inactive; KB-V1 MDR tox: inactive; HT1080 IDH1KD tx: -1.2%; MCF10A rerep: 7.5%; HT1080-NT tox: -20.3%

Results for COc1ccc(/C=C2\SC(=S)N(CCC(=O)NCCCn3ccnc3)C2=O)cc1 ?
SW480 rerep: -23.0%; KB-3-1 tox: inactive; KB-V1 MDR tox: inactive; HT1080 IDH1KD tx: 1.8%; MCF10A rerep: 0.8%; HT1080-NT tox: 2.6%

What do the screens show for `CCOC(=O)CCSc1nc(C)c2ccccc2n1`?
SW480 rerep: 2.4%; KB-3-1 tox: inactive; KB-V1 MDR tox: inconclusive; HT1080 IDH1KD tx: 7.3%; MCF10A rerep: 10.1%; HT1080-NT tox: 14.1%

Results for Cc1c(-c2ccc(Cl)cc2)oc(=O)c2c(N)n(-c3ccccc3)nc12 ?
SW480 rerep: -0.2%; KB-3-1 tox: inconclusive; KB-V1 MDR tox: 20.6µM*; HT1080 IDH1KD tx: -17.0%; MCF10A rerep: inconclusive; HT1080-NT tox: -0.2%

Results for Cc1onc(-c2ccccc2)c1C(=O)Nc1sc2c(c1C#N)CCC(C)C2 (stereo not given) ?
SW480 rerep: 0.5%; KB-3-1 tox: inconclusive; KB-V1 MDR tox: inconclusive; HT1080 IDH1KD tx: 0.2%[9.24 µM]; MCF10A rerep: 1.4%; HT1080-NT tox: 12.6µM*

Results for C=CCOC(=O)C1=C(C)NC(C)=C(C(=O)OCC=C)C1/C=C/c1ccccc1 ?
SW480 rerep: inconclusive; KB-3-1 tox: inconclusive; KB-V1 MDR tox: inconclusive; HT1080 IDH1KD tx: 18.4µM*; MCF10A rerep: 166.4%; HT1080-NT tox: inconclusive

What do the screens show for `CCOC(=O)c1c2n(c3c(NCc4ccccc4)ncnc13)CCCC2`?
SW480 rerep: -8.8%; KB-3-1 tox: inactive; KB-V1 MDR tox: inconclusive; HT1080 IDH1KD tx: -18.8%; MCF10A rerep: 9.8%; HT1080-NT tox: -21.3%

What do the screens show for `CC(C)(C)c1ccc(-c2nnc(SCC(=O)Nc3sc4c(c3C#N)CCCC4)o2)cc1`?
SW480 rerep: -81.8%; KB-3-1 tox: inactive; KB-V1 MDR tox: inactive; HT1080 IDH1KD tx: 3.0%; MCF10A rerep: inconclusive; HT1080-NT tox: 9.8%
